Screening results: PubChem BioAssay, National Center for Advancing Translational Sciences (NCATS)
MCF10A rerep: DNA re-replication induction in MCF 10a cells; MCF 10A DNA re-replication, Hoechst nuclear intensity, 48 h; Potency, µM (titrated, usually from 46.1 µM), for inactives: at the highest dose activity, positive = re-replication, hits mostly activators; 2.9% of 350,000 active; AID 624296; also: potency is read from the fitted curve at half-maximal effect; % of control where 0% means no effect; nearly all actives have a fitted effect of over 50% in size
BCR signal inh: inhibitors of chronic active B-cell receptor signaling; ABC-DLBCL IkBa-CBG/CBR reporter, luminescence ratio, 4 h; Potency, µM (doses to about 46.1 µM), for inactives: top-dose activity change, negative = inhibition, hits mostly inhibitors; 0.05% of 340,000 active; AID 493014; active = well fitted inhibition curve with a large enough effect in the signal ratio, with a control signal flat, not every such curve was filed as active; inconclusive = small, poorly fitted or top-dose-only effect, or effect the other way, or a change in a side signal; the % refers to the signal ratio;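 also: potency is read from the fitted curve at half-maximal effect; plate controls were basal doxycycline-induced cells for no effect and cells given 10 µM MG132 for full effect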
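Cell line TMD8 (human ABC DLBCL), stably expressing tet-inducible CBG68-IkBa fusion and CBR; IMDM/0.5% FBS; cpd up to 46 uM; dox induction, 4 h, 37C/5% CO2; dual luminescence; green/red ratio; MG132 control.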
SW480 rereplic: DNA re-replication induction in SW480 cells; Potency, µM (highest dose often 46.1 µM), for inactives: at the highest dose re-replication activation, most hits filed as activators; SW480 DNA re-replication, Hoechst DNA content imaging, 48 h; 1.8% of 340,000 active; also: potency is read from the fitted curve at half-maximal effect; % of control where 0% means no effect; nearly all actives have a fitted effect of over 55% in size
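Per well, 250 cells were exposed to pinned compound for 48 hr. Nuclear DNA was visualised with Hoechst (40 min, 37 C) and total object intensity recorded by fluorescence scanning.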
IL1B secr inh: inhibitors of inflammasome signaling (IL-1 beta secretion) | 4.7% of 360,000 active | THP-1 LPS/ATP IL-1B secretion, AlphaLISA, 16 h; active compounds read low | activity change, % at 57.5 µM | AID 743279; in the data active = activity change below about -50%; inconclusive = mostly about -30% to -49%; also: % is scaled to controls: 0 for no effect and ±100 for the full control effect
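Secreted IL-1B measured by AlphaLISA bead assay after 16 h compound exposure of THP-1 cells; compounds (final up to 57.5 uM) added 1 h before LPS (250 ng/mL) and ATP (1.25 mM) stimulation; lower signal means less secretion.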
DT40 TDP1 CPT: growth inhibition of DT40 Tdp1-/-;hTDP1 cells with camptothecin (screen for TDP1 inhibitors). chicken DT40 Tdp1-/-;hTDP1 cells + 20 nM CPT, ATP luminescence, 48 h. Potency, µM (top dose mostly 46.2 µM), for the others: at the top dose activity change, negative = growth inhibition, actives largely listed as inhibitors. 12% of 420,000 active; also: potency is read from the fitted curve at half-maximal effect; % is scaled to controls: 0 for no effect and ±100 for the full control effect; nearly all actives have a fitted effect of over 55% in size
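Chicken DT40 Tdp1-/- cells complemented with human TDP1, 400 cells/well, exposed to compounds plus 20 nM camptothecin for at least 48 h at 37 C; viability read as ATP content by CellTiter-Glo luminescence.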
DT40 TDP1 no CPT: qHTS for Inhibitors of human tyrosyl-DNA phosphodiesterase 1 (TDP1): qHTS in cells in absence of CPT | DT40 Tdp1-/- hTDP1 cells, no CPT, ATP luminescence, 48 h | Potency, µM (highest dose often 46.2 µM), for inactives: at the highest dose activity change, negative = growth inhibition, most hits filed as inhibitors | 15% of 420,000 active | AID 686978, 2013; also: potency is read from the fitted curve at half-maximal effect; % is scaled to controls: 0 for no effect and ±100 for the full control effect; nearly all actives have a fitted effect of over 55% in size
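A cellular qHTS used chicken DT40 cells lacking endogenous Tdp1 but carrying stably transfected human TDP1. Compounds were applied without camptothecin, and cell growth kinetics were judged by ATP-dependent luminescence after ≥48 hr.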
* marks the source's active call; other numbers are inactive results; u = inconclusive; x = no result given. Hits are enriched below; roughly 19% of the tested compounds scored in any of these assays. Unless noted, calls follow the shape of the dose curve; as a rule, active = well fitted curve in the direction sought with a large enough effect; inconclusive = small, poorly fitted or top-dose-only effect, or another doubt; inactive = no such curve, though single readings can be large; an effect the other way counts as inactive or inconclusive.

SMILES	MCF10A rerep	BCR signal inh	SW480 rereplic	IL1B secr inh	DT40 TDP1 CPT	DT40 TDP1 no CPT
Cc1nc(Cl)sc1C(=O)Nc1ccc(C(C)(C)C)cc1	11%	u	u	-91*	-10%	u
CCC(C(=O)NCc1ccccc1)n1c(-c2ccc3c(c2)CCO3)nc2ccccc21 (stereo not drawn)	x	x	x	-10	15µM*	u
Oc1ccc2ccccc2c1CNc1ccc(Br)cc1	u	u	u	-9	16µM*	u
CCOc1ccc(C(=S)N2CCCC2)c(OCC)c1	1%	3%	-9%	8	21µM*	u
CCCS(=O)(=O)NC(=O)C1(C)CCCN(C(=O)c2ccc3ccccc3n2)C1 (stereo not drawn)	x	x	x	27	-24%	-25%
COc1ccc(/C=C/C(=O)Nc2ccc3nc4c(c(Nc5ccccc5OC)c3c2)CCCC4)cc1	x	x	x	x	3.3µM*	3.7µM*
